From PubChem BioAssay
Shown is part of a subset that was picked to be rich in hits.
Tg IFNy HTS: blocks Toxoplasma gondii growth in the presence of IFN-gamma; Toxoplasma gondii growth in IFN-gamma-treated host cells; active compounds read low; activity change, negative = inhibition, % (no concentration beside the values); 69,000 tested, 3.8% active; AID 1259416; in the data active = activity change below about -70%, passing the limit was not always enough;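 also: host cells are HeLa cells infected with Toxoplasma gondii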
Each line names hits and unclear results; the compound was inactive in the other large screens.

COc1ccc(N(Cc2nc(-c3ccc(C)cc3)oc2C)S(=O)(=O)c2ccccc2)cc1	none
C=CCn1c(=O)c(C(=O)Nc2ccc(C(C)C)cc2)c(O)c2ccccc21	none
Cc1cc(C)n(C)c(=O)c1C(=O)N1CCOc2ccccc2C1	none
CC(Cc1cnccn1)n1cc(-c2ccnc3ccccc23)nn1 (centres undefined)	none
COc1ccc2c3c([nH]c2c1)[C@H](CO)N(S(C)(=O)=O)CC31CCN(CC2CCCC2)CC1	none
COc1ccccc1NC(=O)c1ccc2nsnc2c1	none
CS(=O)(=O)N1CC2CN(c3ncc(F)cn3)CCC2(c2ccccc2)C1 (centres undefined)	none
CCCCC(=O)Nc1ccc(C)cc1NC(=O)c1cc(C)nn1CC	none
OCC1OC(n2cnc3c(NC4CCCC4)ncnc32)C(O)C1O (centres undefined)	none
CC(C)Sc1ccccc1C(=O)NCc1ccccn1	none
CS(=O)(=O)c1ccc(-c2nc3ccccc3n2CCO)cc1	none
Nc1ccc(-c2ccc3ncc4ccc(=O)n(-c5cccc(C(F)(F)F)c5)c4c3c2)cn1	Tg IFNy HTS -76
CCOc1ccc(C(=O)Nc2ccc(-c3nc(Cn4cccn4)c(C)o3)cc2)cc1	Tg IFNy HTS -99
O=c1c2c3c(sc2ncn1CCSc1cn[nH]n1)CNCC3	none
CCc1ccccc1NC(=O)c1nc(Nc2ccc(C)cc2)c2ccccc2n1	Tg IFNy HTS -86
COCCN1CCc2c(cnc(-c3cccnc3)c2C(=O)O)C1	none
COC(=O)c1ccc2c(c1)nc(N1CCOC(c3ccc(Cl)cc3)C1)n2C (centres undefined)	none
CN(C)Cc1cc(=O)n2c(n1)CN(Cc1nccs1)CCC2	none
COc1ccc(Oc2ccc(NC(=O)C3C4CC5OC(=O)C3C5C4)cc2)cc1 (centres undefined)	none
O=C(Nc1cccc(C(F)(F)F)c1)Nc1csc(Cc2ccsc2)n1	Tg IFNy HTS -93
CCN1CC[C@@]2(C(=O)N3CCCC3)CCN(S(=O)(=O)c3ccccc3)CC[C@H]12	none
CS(=O)(=O)N1CCC(NC(=O)c2cccc(CC3CCNCC3)c2)CC1	none
CCOc1ncccc1-c1cc(Cl)ccc1O	none
Cc1oc(-c2ccccc2)nc1CN(c1ccccc1)S(=O)(=O)c1cccs1	none
COc1cccc(S(=O)(=O)Nc2ccc3c(c2)C(=O)N(C)C[C@H](OC)[C@H](C)CN(Cc2ccccc2F)[C@@H](C)CO3)c1	none
CCOc1cc(C(=O)N2CCc3c([nH]c4ccccc34)C2c2ccccc2)cc(OCC)c1OCC (centres undefined)	Tg IFNy HTS -115
COc1ccc(CCN2C[C@@H]3CCN(C(=O)c4cnc(C)cn4)CC[C@H]3S2(=O)=O)cc1	none
Cc1ccc2c(c1)C(=O)CC1(CCN(CC(=O)Nc3nc4c(s3)CCCC4)CC1)O2	none
COc1ccc(-c2nc3c(s2)CN(S(=O)(=O)c2c(C)cc(C)cc2C)CC3)cc1	none
CO[C@@H]1CN(C)C(=O)c2cc(NC(=O)c3nc4ccccc4s3)ccc2OC[C@@H](C)NC[C@@H]1C	none
Cc1oc(-c2ccc(C(=O)NCc3ccccc3F)cc2)nc1CN1CCc2ccccc21	none
Cc1cc(C(=O)Nc2ccc3c(c2)C(=O)N(C)[C@@H]2CC[C@@H](CC(=O)NCc4ccc(-c5ccccc5)cc4)O[C@@H]2CO3)no1	none
COc1ccc(S(=O)(=O)N2CCn3cnc(COc4cccnc4)c3C2)cc1	none
CN(C)S(=O)(=O)N1CCC2(C1)C(=O)NCC2c1ccccc1 (centres undefined)	none
Nc1nc(=O)n([C@H]2C[C@H](O)[C@@H](CO)O2)cc1F	Tg IFNy HTS -89
CN(C)c1ccc(CNC(=O)c2nc(Nc3ccc(F)cc3)c3ccccc3n2)cc1	none
Cc1cccc(CNC(=O)c2sc(CC(=O)N3CCSCC3)nc2C)c1	none
FC(F)(F)C(Sc1ccccc1)=C(Sc1ccccc1)Sc1ccccc1	Tg IFNy HTS -80
CCN1c2cc(C)ccc2-n2cccc2C12CCN(C(=O)Nc1ccc(C)cc1C)CC2	none
CC(=O)NCCn1cnc(-c2ccccc2)c1/C(C)=C/c1ccco1	none
COc1ccc(CCC(=O)NCCc2sc(-c3ccc(F)cc3)nc2C)cc1	none
CC(=O)N1CCOC(CNC(=O)COc2cccnc2)C1 (centres undefined)	none
COCc1ccc(C(=O)NC2CCCc3c2cnn3C)o1 (centres undefined)	none
FC(F)(F)c1cccc(-c2ccc(-c3cccc(C(F)(F)F)c3)o2)c1	none
O=C(NCCc1ccncc1)c1cc(Br)ccc1O	Tg IFNy HTS -75.8
CCCNC(=O)Cn1ncc2c(N3CCN(c4ccccn4)CC3)ncnc21	none
Cc1nnc2c(N3CC=C(c4ccccc4)CC3)nc3ccccc3n12	none
CSc1ncnc2c1nnn2Cc1ccccc1Cl	none
Nc1nc(C(F)(F)F)nn1CC(=O)N1CCC(COc2ccc(Cl)cc2)CC1	none
COc1ccc(CCNc2c(-c3cn(C)nc3C)nc3cnccn23)cc1OC	none
COc1ccc(S(=O)(=O)Nc2ccc3c(c2)C(=O)N([C@@H](C)CO)C[C@@H](C)[C@@H](CN(C)Cc2ccc(C(F)(F)F)cc2)OCCCC[C@H](C)O3)cc1	Tg IFNy HTS -120.3
CN1CCN(c2cc(C(=O)NCCS(=O)(=O)c3ccc(F)cc3)ccn2)CC1	none
COc1ccc(S(=O)(=O)Nc2ccc3c(c2)C(=O)N([C@H](C)CO)C[C@@H](C)[C@@H](CN(C)S(=O)(=O)c2ccc(Cl)cc2)OCCCC[C@H](C)O3)cc1	Tg IFNy HTS -117
CCN1c2cc(C)ccc2-n2cccc2C12CCN(C(=O)Nc1cc(Cl)c(OC)cc1OC)CC2	none
COc1ccc(NC(=O)c2nnn(Cc3nc(-c4ccccc4)oc3C)c2C)c(OC)c1	none
CCCCN(C(=O)c1ccc(NC(C)=O)cc1)C1(C(=O)NCc2ccccc2)CCN(C(C)=O)CC1	none
Cc1cccc(NC(=O)c2ccc3nnc(C4CN(c5ncccn5)CCN4C)n3c2)c1 (centres undefined)	none
C[C@@H]1CN([C@H](C)CO)C(=O)c2cc(NS(=O)(=O)c3ccc(Cl)cc3)ccc2O[C@@H](C)CCCCO[C@@H]1CN(C)C(=O)CCCN(C)C	none
Cc1oc(-c2ccc(C(=O)NCc3ccccc3F)cc2)nc1CN1CCN(c2ccccc2)CC1	none
CC(C)C[C@H](NC(=O)[C@H](CCc1ccccc1)NC(=O)CN1CCOCC1)C(=O)N[C@@H](Cc1ccccc1)C(=O)N[C@@H](CC(C)C)C(=O)[C@@]1(C)CO1	none
Cc1c(-c2ccc(Cl)cc2)n[nH]c1C(=O)N1CCOC(C(F)(F)F)C1 (centres undefined)	none
C[C@@H]1CN([C@H](C)CO)C(=O)CCCn2nncc2CO[C@H]1CN(C)CC1CCCCC1	Tg IFNy HTS -99.3
CN(C)S(=O)(=O)c1ccc2c(c1)cc(C(=O)NCc1ccccn1)n2Cc1ccccc1	none
CN(C)C(=O)C1CC2CN(Cc3cnn(C)c3)CC1O2 (centres undefined)	none
COc1ccc(NC(=O)c2nnn(Cc3nc(-c4ccccc4)oc3C)c2C)cc1	Tg IFNy HTS -94
COc1ccccc1/C=C/CN1CCN(C)C(C(=O)O)C1 (centres undefined)	none
CC1CCN(c2ncnc3c2cnn3CC(=O)Nc2ccc(C(F)(F)F)cc2)CC1	none
Cc1oc(-c2ccc(Cl)cc2)nc1Cn1ccn2nc(-c3ccc(F)cc3)cc2c1=O	none
